# Laboratory results reported in PubChem BioAssay AID1347171 (National Center for Advancing Translational Sciences (NCATS), 2019).
# Inconclusive results are not listed. The source made the active and inactive calls. Calls come from the whole dose curve; as a rule, active = well fitted inhibition curve with a large enough effect; inconclusive = small, poorly fitted or top-dose-only effect; inactive = no such curve, though single readings can be large or run the other way.
# Experiment: Orthogonal mCherry assay for qRT-PCR qHTS of selected Zika virus inhibitors
# Conditions: Vero cells, ZIKV-mCherry infection imaging, 48-72 h; series mostly up to 32.6 µM; activity change, negative = inhibition: at the top concentration
# From the text: Description: Assay Submitters (PI): Avindra Nath, Ph.D., National Institute of Neurological Disorders and Stroke (NINDS), Bethesda, MD Radhakrishnan Padmanabhan, Ph.D., Georgetown University (GU), Washington D.C. Zika Virus causes congenital defects, including microcephaly and is associated with Guillain-Barre syndrome, eningoencephalitis and myelitis in infected adult. […] Using a target-based approach, we hope to establish a screening paradigm to uncover novel, cell-active NS2B-NS3 protease (Zika Virus) specific inhibitors from NCATS' collection of small molecules using qHTS. […] Four assay panel was created to identify potential Zika Virus inhibitors. Namely, (1) GU unlinked NS2B-NS3 AMC tagged protease qHTS, (2) GU unlinked NS2B-NS3 Rhodamine tagged protease qHTS, (3) NINDS linked NS2B-NS3 AMC tagged protease qHTS, (4) NINDS linked NS2B-NS3 Rhodamine tagged protease qHTS. Inhibitors of the Zika virus primary screens are confirmed using qRT-PCR secondary assays, mCherry orthogonal assay, and Vero cells viability counterscreen. Early Translation Branch (ETB) National Center for Advancing Translational Sciences (NCATS), Rockville, MD National Institute of Health (NIH), Bethesda, Maryland
# 384 well ZIKV-mCherry Assay: We have developed a new orthogonal imaging assay in 384-well plate format, which uses recombinant virus ZIKV-mCherry in Vero cells. Briefly, 30 microL of Vero cells derived from a green monkey cell line, were dispensed by Multidrop Dispenser into a clear solid bottom black 384 well plate (ultracarrier, Perkin Elmer LifeSciences) at a concentration of 5,000 cells per well. […] The TIFFs were quantitated using the canned Multi Target Analysis protocol (GE Investigator Workstation software v3.7.2). […] A recombinant Zika viral infection was monitored in the Cy5 channel (cells) using a 2 microm collar dilation from the nuclear bitmap. mCherry objects with an average nuclear RFU intensity above 450 (3 stdev above mean negative control wells) were considered "mcherry positive" and data was analyzed by percent infection rate.
Structure (SMILES),Potency,"activity change, negative = inhibition"
CC(=O)c1c(O)c(C)c(O)c(Cc2c(O)c3c(c(C(=O)/C=C/c4ccccc4)c2O)OC(C)(C)C=C3)c1O,11.2 µM (active),–
O=C1OC(c2ccc(O)c(S(=O)(=O)O)c2)(c2ccc(O)c(S(=O)(=O)O)c2)c2c(Br)c(Br)c(Br)c(Br)c21,–,-37.8% (inactive)
CC(C)=CCC[C@]1(C)C=Cc2c(O)c3c(c(CC=C(C)C)c2O1)O[C@]12C(=C[C@@H]4CC1C(C)(C)O[C@@]2(C/C=C(/C)C(=O)O)C4=O)C3=O,3.55 µM (active),–
